From PubChem BioAssay (Tox21) come the findings set out here.

The structures appear in SMILES notation. Several values for one entry are separate records, joined by “and”; a condition that tells them apart may be missing. Equal entries are not always repeated. Inconclusive results are not listed. Where a call stands in place of a potency, no number is given. Some compounds were tested as several samples or in several runs, with calls that do not always agree. Activity calls are given as the source filed them. Calls come from the whole dose curve; as a rule, active = well fitted inhibition curve with a large enough effect in the repeat runs; inconclusive = weak or mixed curves; inactive = no such curve, though single readings can be large or run the other way.
Potency is the fitted concentration of half-maximal effect.

Cytochrome P450 2C9 (Homo sapiens), sequence (P11712 whole entry, looked up): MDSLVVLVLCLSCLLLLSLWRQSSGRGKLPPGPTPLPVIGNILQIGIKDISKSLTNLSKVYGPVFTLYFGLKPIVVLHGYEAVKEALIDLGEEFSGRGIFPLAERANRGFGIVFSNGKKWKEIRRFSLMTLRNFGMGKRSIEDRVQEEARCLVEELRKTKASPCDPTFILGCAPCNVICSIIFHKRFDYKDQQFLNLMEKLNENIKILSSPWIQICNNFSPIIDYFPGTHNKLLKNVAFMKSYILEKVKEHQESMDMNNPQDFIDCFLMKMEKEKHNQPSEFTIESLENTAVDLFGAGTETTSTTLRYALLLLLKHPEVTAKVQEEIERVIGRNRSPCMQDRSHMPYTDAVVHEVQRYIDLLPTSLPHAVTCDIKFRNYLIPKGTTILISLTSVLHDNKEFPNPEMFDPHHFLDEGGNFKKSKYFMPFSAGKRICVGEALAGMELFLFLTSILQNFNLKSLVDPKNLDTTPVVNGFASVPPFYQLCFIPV

The assay deals with Cytochrome P450 2C9 (Homo sapiens) (UniProt P11712). The assay is described as follows: Cytochrome P450 Family 2 Subfamily C Member 9 (CYP2C9) small molecule antagonists: luciferase reporter qHTS assay (AID 1671198). Note: nearly all actives have a fitted effect of over 50% in size. The note with it: P450-Glo CYP2C9 enzyme assay, luciferin luminescence; series mostly up to 115 µM. An excerpt:
U.S. Tox21 Program National Center for Advancing Translational Sciences [NCATS] U.S. Environmental Protection Agency [EPA] National Institutes of Environmental Health Sciences [NIEHS] National Toxicology Program [NTP] U.S. Food and Drug Administration [FDA] Tox21 Assay Overview: Cytochrome P450 (CYP) enzymes are membrane-bound hemeproteins that play a key role in metabolism of drugs and xenobiotics. Evaluation of the effect of chemicals on CYP isozymes is useful to minimize the adverse drug reactions and toxicities in drug development process. Tox21 chemicals were tested for their effect on CYP enzyme activities by using P450-Glo (TM) screening systems (Promega Corporation, Madison, WI). These systems provide a luminescent method containing proluciferin substrates and are converted to luciferin products by CYP isozymes. The luciferin products formed are detected with a luciferin detection reagent, and the amount of light produced is proportional to CYP activity. P450-Glo (TM) CYP2C9 screening system (Catalog. No. V9790) was used to detect the compounds that interfere in CYP2C9 activity.
Tox21 Assay Protocol Summary: Two ul of enzyme-substrate mix was dispensed into medium binding white/solid 1536-well plates (Greiner Bio-One North America Inc., Monroe, NC) using a BioRaptr Flying Reagent Dispenser (FRD, Beckman Coulter, Brea, CA). […] The assay plates were incubated at room temperature for 10 min. Then 2 ul of NADPH regeneration solution was added to each well of the assay plates using an FRD and incubated at 37C for 1 h. The reaction was stopped by adding 4 ul of detection reagent using an FRD and after 20 min incubation at room temperature the luminescence signal was measured using a ViewLux plate reader (Perkin Elmer, Shelton, CT). Data were expressed as relative luminescence units.
On the technique in general: In a reporter assay the amount or activity of a reporter protein is the signal.
`CCCCCCCC/C=C\CCCCCCCC(=O)O`: the Potency result was “inactive”.
Regarding `CCCCCC1C(=O)CCC1CC(=O)OC` (stereo not given), the Potency was 24.9 µM (active) and 31.7 µM (active).
For the compound `CCC(Cc1c(I)cc(I)c(N)c1I)C(=O)O` (stereo not given), the Potency is 30.7 µM (active) and 30.9 µM (active).
In the case of `Cc1ccc(N)c([N+](=O)[O-])c1`, the Potency result was “inactive”.
For the compound `NCCN`, the Potency result was “inactive”.
With `Cc1ccc(/C(=C\CN2CCCC2)c2ccccn2)cc1`, the Potency entry was “inactive”.
On to `Cc1ccc2c(c1)C(=O)OC2=O`, for which the Potency entry was “inactive”.
For `C1CN(SSN2CCOCC2)CCO1`, the Potency is 39.5 µM (active) and 28.3 µM (active).
`COC(=O)CC(=O)OC`: the Potency result is “inactive”.
For `OC[C@@H](O)[C@@H](O[C@@H]1O[C@H](CO)[C@H](O)[C@H](O)[C@H]1O)[C@H](O)[C@@H](O)CO`, the Potency result was “inactive”.
The entry for `Cc1ccc(S(=O)(=O)O)cc1C` is “inactive”; for `c1ccc2c(c1)[nH]c1ccccc12` it is “inactive”; for `C=C[Si](OCCOC)(OCCOC)OCCOC` it is “inactive”.
The entry for `CCCCCCCCCCC(CO)CCCCCCCC` (stereo not given) is “inactive”; for `CC(=O)OC(C)C` it is “inactive”; for `Oc1c(Cl)ccc(Cl)c1Cl` it is 35.5 µM (active) and 35.6 µM (active).
On to `CCCN1C=CN(C)C1`, for which the Potency entry was “inactive”.
`C=CC(=O)OCCCC`: the Potency result is “inactive”.
The figure for `CCOC(=O)C(C)Oc1ccc(Oc2cnc3cc(Cl)ccc3n2)cc1` (stereo not given) is 23.6 µM (active); for `COc1cc([C@H]2Oc3cc([C@H]4Oc5cc(O)cc(O)c5C(=O)[C@@H]4O)ccc3O[C@@H]2CO)ccc1O` it is 10 µM (active) and 8.71 µM (active); for `CC(C)[N+](C)(CCOC(=O)C1c2ccccc2Oc2ccccc21)C(C)C` it is “inactive”.
Next, `CCO[Si](CCCNC(N)=O)(OCC)OCC`: “inactive”; `C[C@]12C=CC(=O)C=C1CC[C@H]1[C@@H]3C[C@@H](O)[C@](O)(C(=O)CO)[C@@]3(C)C[C@H](O)[C@@]12F`: 20 µM (active); `Cc1ccc(C)c(O)c1`: “inactive”.
In the case of `CCCCCCC(C)O` (stereo not given), the Potency entry is “inactive”.
The figure for `C[C@]12CC[C@@H]3c4ccc(O)cc4CC[C@H]3[C@@H]1CC[C@H]2O` is 11.4 µM (active) and inactive.
`Nc1ccc(N)c(Cl)c1`: the Potency is 8.92 µM (active) and 8.94 µM (active).
The figure for `Nc1ccc2c(O)cc(S(=O)(=O)O)cc2c1` is 71 µM (active).
Regarding `CCCCCC=O`, the Potency result is “inactive”.
In the case of `O=C(O)CCCC(=O)O`, the Potency was 39.2 µM (active) and inactive.
Consider `C[N+](C)(C)CCO`, for which the Potency result is “inactive”.
Next, `O=C(O)c1ccc(O)cc1`: “inactive”.
On to `NCCOCCO`, for which the Potency entry was “inactive”.
The entry for `C=CCOC(=O)C(=C)C` is “inactive”.
As to `CC(=O)[C@@]1(O)CC[C@H]2[C@@H]3C[C@H](C)C4=CC(=O)C=C[C@]4(C)[C@@]3(F)[C@@H](O)C[C@@]21C`, the Potency was 10 µM (active) and 6.92 µM (active).
On to `Nc1ccc(O)c(N)c1`, for which the Potency was 35.3 µM (active) and 71 µM (active).
Take `C[C@]12CC[C@@H]3c4ccc(O)cc4CC[C@H]3[C@@H]1CC[C@@H]2O`: the Potency result was “inactive”.
With `ClC/C=C/CCl`, the Potency result was “inactive”.
Next, `CC1(C)C(C=C(Cl)Cl)C1C(=O)OCc1cccc(Oc2ccccc2)c1` (stereo not given): 15.8 µM (active) and 8.94 µM (active); `COC(=O)c1ccc(C)cc1`: “inactive”.
